Compounds without any hit were thinned out: in the full panel of roughly 83,000, 20% have a hit.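 Percent growth is the endpoint: 0 to 100 indicates growth inhibition (40 means 60% inhibition), 0 means no net growth, and negative values indicate cell death.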 Unmarked numbers belong to inactive results. Calls of active or inactive are those of the source. The calls were made as follows: active = growth percent below 10; inactive = the rest.

Common to all, as to test: NCI-60 one-dose screen, 48 h (100 = growth as untreated, 0 = no growth, -100 = all killed)
Common to all, as to conditions: 10 µM unless noted

For assay [1], the system named is SR leukemia.
In assay [2] the test system is RPMI-8226 leukemia.
Assay [3] relates to OVCAR-8 ovarian.
Assay [4] deals with OVCAR-5 ovarian.
Assay [5] relates to OVCAR-4 ovarian.
Assay [6] relates to IGROV1 ovarian.
The subject of assay [7] is OVCAR-3 ovarian.
The subject of assay [8] is HS 578T breast.
Assay [9] deals with NCI/ADR-RES ovarian.
For assay [10], the system named is SK-OV-3 ovarian.

On to `CC(C)CCSc1nc(NNC(N)=O)c(C#N)c(-c2ccccc2)n1`, for which the growth in assay [1] was 105%; in assay [2], 99.4%; in assay [3] it was 104%; in assay [4], 97.8%; in assay [5], 113%; in assay [6], 103%. The values for the growth in assay [7], in assay [8] and in assay [9] were 108%, 112% and 102%, respectively.

As to `COc1cc2nc(-c3ccc(C(F)(F)F)cc3)cc(OCCN3CCCC3)c2cc1OC`, the growth in assay [1] was 29.9%; in [2], 55.9%; in assay [3], 91%; in assay [4], 67.6%; in assay [5], 94.9%; in assay [10], 86.3%. For the same compound, the values for the growth in assay [7], in assay [8] and in assay [9] were 97.3%, 79.8% and 72.9%, respectively.

Take `O=C(Nc1cccc(Cl)c1)c1cc(Cl)ccc1O`: the growth in assay [1] is 12.3%; in assay [2] it was -20.9% (active); in assay [3] it was 9.51% (active); in assay [4], 12.3%; in [5], 27.4%; in assay [6], 17.5%. Also, the growth in assay [7] is 13.5%; in assay [8], -7.76% (active); in assay [9], 2.78% (active).

On to `O=[N+]([O-])c1cccc(-c2nc(-c3ccc(Cl)cc3Cl)cn2-c2ccccc2)c1`, for which the growth in assay [1] is -65% (active); in assay [2] it was 61.7%; in assay [3], -59.2% (active); in [4], 12.1%; in assay [5], -93.3% (active); in assay [6], 29.7%. Besides, the growth was -55.9% (active) in assay [7], -38.8% (active) in [8] and -1.46% (active) in [9].

Consider `CS(=O)(=O)c1ccc(-c2cc(-c3nnc(SCC(=O)Nc4ccc(C(=O)/C=C/c5ccc(Cl)cc5)cc4)n3-c3ccccc3)c3ccccc3n2)cc1`, for which the growth is 94.1% in assay [1]; 74.2% in [2]; 86.1% in [3]; 95.1% in assay [4]; 102% in assay [5]; 110% in [10]. For the same compound, the values for the growth in [7], in [8] and in [9] were 102%, 89.5% and 94.6%, respectively.

Turning to `CCCCCCCCCCCCCCCC(=O)OC[C@@]1(O)C[C@@]23CC[C@@H]4C(C)(C)[C@H](O)CC[C@@]4(C)[C@@H]2CC[C@H]1C3`, the growth in assay [1] is 98.2%; in assay [2], 102%; in [3] it was 108%; in [4], 106%; in assay [5], 113%; in [6], 117%. The growth in assay [7] is 107%; in assay [8], 100%; in [9] it was 106%.

`C[C@H]1[C@H](C)CC[C@]2(CO)CC[C@]3(C)C(=CC[C@@H]4[C@@]5(C)CCCNC(C)(C)[C@@H]5CC[C@]43C)[C@H]12`: the growth is -49.9% (active) in assay [1]; -39.7% (active) in assay [2]; 9.93% (active) in assay [3]; 28.4% in assay [4]; 18.5% in [5]; -57.9% (active) in [6]. Further, the values for the growth in assay [7], in assay [8] and in assay [9] were 6.84% (active), 10.5% and 17.6%, respectively.

For the compound `CCCCCCC/C=C/[C@H]1O[C@]2(O)C(=O)C=C3C[C@@H](O[C@@H]4O[C@H](CO)[C@@H](O)C(O)[C@@H]4O)C[C@@H]3[C@H]2C=C1C` (stereo partly specified), the growth was -26.4% (active) in [1]; -23.6% (active) in assay [2]; -20.5% (active) in assay [3]; 12% in [4]; 29.6% in assay [5]; -7.08% (active) in assay [6]. The growth in [7] was -75.4% (active); in [8] it was 29.1%; in assay [9] it was -6.45% (active).

Take `O=C1Nc2c(ccc(Cl)c2Cl)/C1=C/c1ccc(O)cc1`: the growth was 42% in [1]; 78.6% in [2]; 92.3% in [3]; 90.6% in [4]; 72.9% in assay [5]; 86.4% in assay [10]. Moreover, the growth is 92.9% in [7], 89% in assay [8] and 96.6% in [9].

Regarding `O=C1NC(=O)C(=Cc2cn(Cc3ccccn3)c3ccccc23)C(=O)N1`, the growth is 93% in [1]; 96.1% in assay [2]; 101% in assay [3]; -50.9% (active) in [4]; 93.4% in [5]; 31.6% in assay [6]. For the same compound, the growth was 102% in assay [7], 94.7% in assay [8] and 100% in [9].

Turning to `Cc1cn(-c2cc(C(=O)Nc3cccc(C#Cc4cccc5[nH]nc(N)c45)c3)cc(C(F)(F)F)c2)cn1`, the growth was 49.9% in assay [1]; 20.1% in [2]; 48.8% in [3]; 44.2% in [4]; 38% in assay [5]; 25.5% in [6]. Besides, the growth in [7] was 77.7%; in assay [8], 39.4%; in assay [9], 98.6%.

Take `O=C(N/N=C/c1cccnc1)c1ccccc1Nc1cccc(C(F)(F)F)c1`: the growth in [1] is -15.3% (active); in assay [2] it was 71.1%; in assay [3] it was 83.1%; in assay [4], 96.4%; in assay [5], 70.3%; in assay [6], 91.4%. Further, the growth in assay [7] is 75.4%; in assay [8], 100%; in assay [9], 79%.

On to `CCCCCCN(C)Cc1ccc(OCCOc2ccc(CN(C)CCCCCC)cc2)cc1`, for which the growth was -43.7% (active) in [1]; -14.4% (active) in assay [2]; 47.7% in [3]; 42.9% in assay [4]; 31.4% in assay [5]; 48.6% in [10]. In addition, the growth in assay [7] is 44.9%; in assay [8], -22% (active); in assay [9] it was 1.98% (active).

On to `COc1ccc(-c2nc(N/N=C/c3c[nH]c4ccccc34)nc(N3CCOCC3)c2C#N)cc1`, for which the growth in assay [1] was -2.03% (active); in assay [2], 71.9%; in [3], 92.5%; in assay [4] it was 125%; in [5], 105%; in [10], 115%. In addition, the growth in [7] is 90.4%; in assay [8] it was 93.4%; in assay [9], 96.5%.

Values taken from PubChem BioAssay (NCI).
